About 2,800 (0.78%) of roughly 360,000 compounds were called active. No stated cut-off is given here; in the data, active means inhibition above about 26%; inactive means the rest. Many of the other results were omitted from the sample, so actives are more common in it than they were.
Each compound was assayed on Nicotinate-nucleotide adenylyltransferase NadD (Staphylococcus aureus N315) (assay: inhibitors of S. aureus NadD, primary screen, biochemical, colorimetric, uHTS (AID 602399)). Conditions: purified NadD enzyme, colorimetric absorbance read-out; at 20 µM; stronger effect = higher value.

inhibition, inactive:
CCCCn1c(N)c(N(CCOC)C(=O)c2oc3ccc(OC)cc3c2C)c(=O)[nH]c1=O -3.15%
COc1ccc(Cl)cc1-n1c(=S)sc2c(=O)n(-c3ccc(F)cc3)c(SCC(=O)O)nc21 -1.15%
CCOc1ccc2nc(C(=O)N3CCCC(C)C3)sc2c1 (stereo unspecified) -8.67%
CCCCCOC(=O)C1=C(C)Nc2nnnn2C1c1ccc(OC)c(OC)c1OC (stereo unspecified) -2.88%
CCC1C(C#N)=C(SC)NC2=C1C(=O)CC(C)(C)C2 (stereo unspecified) 0.666%
CC1(C(=O)NCc2ccc3c(c2)OCO3)CCN1C(=O)Cc1cccc2ccccc12 (stereo unspecified) -4.65%
O=Nc1c(O)cc(O)c2ccccc12 -0.774%
CC1=CC2=NC(=O)/C(=C/c3coc4ccccc4c3=O)C(=N)N2O1 -6.03%
COc1ccc(C)cc1NC(=O)c1cc(-c2ccccc2)nc2c1cnn2C(C)C -10.2%
CC(C)(C)C(=O)CCN1C(=O)C2(OCCO2)c2ccccc21 -0.902%
COc1ccc(NC(=O)C2CCC(CNc3c(N4CCCCC4)c(=O)c3=O)CC2)c(OC)c1 (stereo unspecified) 1.77%
Cc1cc(NC(=O)COC(=O)/C=C/c2ccc(C)o2)no1 -5.17%
O=C(Nc1ccccc1)c1cc2ccccc2[nH]1 1.14%
O=C(CSc1ccccc1)Nc1cc(Cl)ccc1Oc1ccccc1 6.26%
CC(=O)c1ccc(N2C(=NC(=O)C(C)C)SC3CS(=O)(=O)CC32)cc1 (stereo unspecified) -3.55%
CCNc1nc(N)nc(Oc2ccc(OCC)nn2)n1 -1.59%
O=C(COC(=O)c1ccccc1)Nc1ccccc1Sc1ccccc1 -7.21%
O=C(c1ccc(C(F)(F)F)cc1)N1CCC(=O)N([C@H](COCc2ccccc2)Cc2ccccc2)CC1 -5.31%
CCCNC(=O)C1CC(=O)N(c2ccc(OCc3ccccc3)cc2)C1 (stereo unspecified) 0.155%
Cc1cc(C)nc(Nc2n[nH]c(-c3ccccc3N)n2)n1 -2.89%
COC(=O)c1ccc(-n2cnc3ccccc32)nc1 -5.95%
COc1ccccc1C(=O)NCC(=O)OCC(=O)Nc1nnc(-c2ccccc2)o1 10.3%
NS(=O)(=O)c1ccc(NS(=O)(=O)/C=C/c2ccccc2)cc1 -1.06%
COc1ccc(Cc2nnc(SCC(=O)N(c3ccccc3)C(C)C)n(N)c2=O)cc1 -0.371%
Cc1ccc(/C=C/C(=O)O)cc1S(=O)(=O)N1CCC(Cc2ccccc2)CC1 -2.42%
COc1ccc2oc(=O)cc(CN3CCOCC3)c2c1 0.645%
Cc1c(C(=O)N(C)CCc2cnn(C)c2)oc2c(F)cccc12 -0.376%
CC(=O)C1=C(C)NC2=C(C(=O)CC(C)(C)C2)C1C (stereo unspecified) -0.177%
O=C(c1cccc(F)c1)N1CCN(c2ccc([N+](=O)[O-])c(N3CCCCC3)c2)CC1 -9.3%
CCOC(=O)c1ccc(NC(=O)c2c(N)n(C)c(=O)[nH]c2=O)cc1 -3.34%
COc1ccc(NS(=O)(=O)c2cc(NC(=O)COc3ccccc3F)ccc2OC)cc1 -11.4%
CCOc1ccc(/C(O)=C2\C(=O)C(=O)N(c3ccc(OC)cc3)C2c2ccccc2[N+](=O)[O-])cc1 (stereo unspecified) -0.376%
CCCCCN(C(=O)CCC(=O)OCC(=O)NCc1ccc(OC)cc1)c1c(N)n(CCCC)c(=O)[nH]c1=O -7.19%
CN(C)c1nc(N)nc(Cn2nnc(-c3ccc(C(F)(F)F)cc3)n2)n1 -3.29%
Cc1ccc(S(=O)(=O)N(C)C)cc1NC(=O)C1Cc2ccccc2CN1C(=O)c1ccco1 (stereo unspecified) 2.17%
COC(=O)CCCC1=CC2=C(c3ccccc3)C(=O)C(C)(OC(=O)C3CCCC3)C(=O)C2=CN1c1ccc(OC)cc1 (stereo unspecified) 6.8%
Cc1ccc(C(=O)NNc2ncnc3ccccc23)cc1 -2.31%
c1ccc(CN2CCC(N=C3NN=C(c4ccc5c(c4)OCCO5)CS3)CC2)cc1 17%
Brc1cnc(N2CCCC2)nc1N1CCCCC1 -5%
CC(C)(C)c1cc(P(=O)(c2ccccc2)c2ccccc2)ccc1O -3.61%
CN1CCN(CC#CCC2(O)c3ccccc3-c3ccccc32)CC1 -2.12%
O=C(CCc1ccccc1Cl)Nc1ccc(S(=O)(=O)Nc2nccs2)cc1 -3.71%
Cc1cc(C)c(-c2csc(NC(=O)CCCc3nc4ccccc4c(=O)[nH]3)n2)c(C)c1 21.6%
O=Cc1cn(-c2ccccc2)nc1-c1ccccn1 -0.605%
Cc1[nH]c2ccccc2c1SCC(=O)Nc1nccs1 -2.1%
CCOc1ccc(CCN2C(=O)C(=O)N([C@@H](CC(C)C)CN3CCC[C@H]3CN3C(=O)C(=O)NC[C@@H]3Cc3ccccc3)C[C@@H]2CC(C)C)cc1 28.4%
Cc1cc(CNCc2c(C(=O)N(C)Cc3ccccc3)nc3ccccn23)nn1C -2.9%
CN(CC(=O)N1CCN(c2ccccc2)CC1)S(=O)(=O)c1cccs1 -2.17%
COCCN(C(=O)C(C)N1C(=O)c2ccccc2C1=O)c1c(N)n(CC(C)C)c(=O)[nH]c1=O (stereo unspecified) 0.415%
Cc1c(OC(C)C(=O)NCC2CCC(C(=O)O)CC2)ccc2c1oc(=O)c1ccccc12 (stereo unspecified) 4.05%
CCCc1c(C(=O)Nc2ccc(F)cc2)cnn1-c1ccccc1 -0.321%
CN(C)C(=O)Cn1c(=O)n(S(=O)(=O)c2ccccc2)c2ccccc21 -0.572%
CCOC(=O)N1CCC(Nc2c(NCCN3CCN(c4cccc(Cl)c4)CC3)c(=O)c2=O)CC1 -3.05%
COC(=O)[C@]12CCCCC=C1N(Cc1ccc(Cl)cc1Cl)C(=O)[C@H](CC(=O)NCc1cccc3ccccc13)C2 16.3%
O=C(CNS(=O)(=O)c1ccc(Br)s1)N1CCN(C(=O)c2ccco2)CC1 -0.302%
CCOC(=O)N1CCC(NC(=O)CCc2cn(C)c3ccccc23)CC1 0.741%
CC(=O)N(c1ccc2oc(=O)sc2c1)S(=O)(=O)c1ccc(C)cc1 -4.06%
COC(=O)c1cccc(N(CC(=O)NCC2CCCO2)C(=O)CCC(=O)Nc2cc(C)on2)c1 (stereo unspecified) -10.6%
Cc1nc(N2CCOCC2)c2c(C)c(C(=O)Nc3ccc(C(F)(F)F)cc3)sc2n1 -4.82%
CCOc1ccc(C(=O)Nc2cccc(SC)c2)cc1 -7.85%
Cc1ccc(S(=O)(=O)N/N=C\c2cc3c(cc2[N+](=O)[O-])OCO3)cc1 -4.98%
COC(=O)CSc1nc2c(c(C3CC=CCC3)c1C#N)CCC2 (stereo unspecified) -1.38%
C=CCc1cccc2cc(C(=O)N3CCN(C(=O)OCC)CC3)c(=O)oc12 -4.59%
CCCn1nnnc1NC(=O)COc1ccc(Cl)cc1C 8.48%
COCCNC(=O)Cn1cc2c(n1)CCCCC2 4.24%
COc1ccccc1N(CC(=O)N1CCCCC1)S(=O)(=O)c1ccccc1 0.503%
C[C@@H]1CN([C@@H](C)CO)C(=O)c2cccc(NS(=O)(=O)c3ccc(F)cc3)c2O[C@H]1CN(C)C(=O)NC1CCCCC1 4.79%
COc1ccc(S(=O)(=O)N2CCOC2CNC(=O)C(=O)NCc2ccncc2)cc1OC (stereo unspecified) -7.02%
NC(CSC1(c2ccccc2)c2ccccc2-c2ccccc21)C(=O)O (stereo unspecified) 27.6%

inhibition, active:
c1ccc(-c2nccc(-c3ccc(-n4cnc5ccccc54)cc3)n2)nc1 65.6%
CCN(CC)C(=O)c1sc2nc(-c3ccccc3)ccc2c1N 29.7%
COc1ccc(N=Nc2ccc(O)c(P(=O)(c3ccccc3)c3ccccc3)c2)cc1 30.9%
Cc1ccc(Cn2c(=N)c(S(=O)(=O)c3ccc(C)cc3)cc3c(=O)n4ccccc4nc32)cc1 35.5%
Cc1ccc(-c2cc(C(=O)N/N=C/C=C/c3ccco3)c3ccccc3n2)cc1C 53%
Cc1ccc(-c2nn(-c3ccccc3)cc2/C=C2\SC(=S)N(CCCCCC(=O)O)C2=O)o1 34.1%
Nc1nonc1-n1nnc(C(=O)N/N=C/c2cc(Br)ccc2O)c1CSC1=NCCS1 37.3%
CC(C)Oc1ccc(/C=C(\NC(=O)/C=C/c2ccco2)C(=O)NCCc2nc3ccccc3[nH]2)cc1 40.3%
O=C(Nc1nnc(-c2ccccc2)o1)c1cc(-c2cccs2)nc2ccccc12 40.6%
N#CC1=C(SCc2ccc(C#N)cc2)N=C(N)C(c2nc(-c3ccccc3)cs2)C12CCCCC2 (stereo unspecified) 39.1%
Cc1ccc(Cn2nnc3c(=O)[nH]c(C4CCN(S(=O)(=O)/C=C/c5ccccc5)CC4)nc32)cc1 31.1%
CC(C)(C)C1C/C(=C/c2ccco2)C(=O)/C(=C/c2ccco2)C1 (stereo unspecified) 41.6%
COc1cc(C2CC(=O)N3CN(Cc4ccccc4)CSC3=C2C#N)ccc1OCc1ccccc1 (stereo unspecified) 31.4%
Cc1ccc(C(=O)NNC(=O)c2cc3cc4ccccc4nc3s2)cc1 31.4%
Cc1ccc(N=C2NC(=O)/C(=C/C=C/c3ccco3)S2)cc1C 37.2%
S=c1[nH]nc(-c2cccs2)n1/N=C/c1cn(-c2ccccc2)nc1-c1ccc(Cl)cc1 32.6%
COc1ccc(OC)c(C(=O)c2coc3ccc(O)c(CN4CCOCC4)c23)c1 36.3%

From PubChem BioAssay AID602399 (Sanford-Burnham Center for Chemical Genomics, 2012)
